# Measurements: PubChem BioAssay AID1851 (National Center for Advancing Translational Sciences (NCATS), 2009)
# Several values for one entry are separate records, joined by “and”; a condition that tells them apart may be missing. Identical values can stand only once. Among all 16,000 compounds or so, about 4,000 (25%) were called active. Inconclusive results (about 26%) are left out. The call rests on the fitted dose curve; in most records, active means well fitted curve in the direction sought with a large enough effect; inconclusive means small, poorly fitted or top-dose-only effect, or effect the other way; inactive means no such curve, though single readings can be large or run the other way. Not all results are given here. A structure can be active in one record and inactive in another.
# Target: Cytochrome P450 2C9 (Homo sapiens) (UniProt P11712)
# Sequence (P11712 whole entry, looked up): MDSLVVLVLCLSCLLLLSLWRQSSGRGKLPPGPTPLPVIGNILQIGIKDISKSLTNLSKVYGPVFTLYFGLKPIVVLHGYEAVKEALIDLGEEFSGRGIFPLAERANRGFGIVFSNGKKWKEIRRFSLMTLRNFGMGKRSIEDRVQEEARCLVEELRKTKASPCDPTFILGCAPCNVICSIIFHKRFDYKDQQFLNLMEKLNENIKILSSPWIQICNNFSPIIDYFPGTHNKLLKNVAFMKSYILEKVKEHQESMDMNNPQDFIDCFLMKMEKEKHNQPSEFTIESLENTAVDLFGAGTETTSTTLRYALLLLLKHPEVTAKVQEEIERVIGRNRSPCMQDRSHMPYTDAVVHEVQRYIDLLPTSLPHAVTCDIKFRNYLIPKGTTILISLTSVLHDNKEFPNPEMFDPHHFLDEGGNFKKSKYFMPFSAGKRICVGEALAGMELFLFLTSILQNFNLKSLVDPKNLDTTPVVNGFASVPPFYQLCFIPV
# Assay: Cytochrome panel assay with activity outcomes
# Conditions: recombinant CYP, pro-luciferin dealkylation, luminescence, p450-cyp2c9; series mostly up to 57.1 µM; activity, negative = inhibition: at the top concentration
# On the % scale 0 is the no-effect control and ±100 the full control effect.
Structure (SMILES),"activity, negative = inhibition",AC50
O=C(Nc1cccc(C(F)(F)F)c1)c1cccn(Cc2ccc3c(c2)OC(F)(F)O3)c1=O,–,3160 nM (active)
O=c1cccc2n1CC1CNC[C@H]2C1,inactive,–
CCCN(CCC)[C@@H]1CCc2cccc(O)c2C1,inactive,–
CC(C)Oc1cccnc1N(C)C1CCN(Cc2ccccc2)CC1,-16.1% (inactive),–
CNC(C)(C)Cc1ccccc1,15.3% [at 25.6 µM] (inactive),–
O[Si@](CCCN1CCCCC1)(c1ccc(F)cc1)C1CCCCC1,-12.9% (inactive),–
CCOC(=O)Cn1cc(C(=O)c2ccccc2F)c2ccccc21,–,7080 nM (active)
O=C(O)/C=C\c1ccc[c]([Sb](=[O])([OH])[OH])c1,12.8% [at 11.4 µM] (inactive),–
C=C1[C@@H]2CC[C@H]3[C@@]4(C)C[C@@H](O[C@@H]5O[C@H](CO)[C@H](OS(=O)(=O)O)[C@@H](OS(=O)(=O)O)[C@@H]5OC(=O)CC(C)C)C[C@@H](C(=O)O)[C@H]4CC[C@@]3(C2)[C@H]1O,7.32% [at 25.6 µM] (inactive),–
O=C(Nc1ccc(C(F)(F)F)cc1)c1cccn(Cc2ccc3c(c2)OC(F)(F)O3)c1=O,–,8910 nM (active)
Cc1cc(OC(=O)CCCNC(=O)OC(C)(C)C)c2c3c(c(=O)oc2c1)CCC3,–,11200 nM (active)
C#CCN[C@@H](C)Cc1ccccc1,11.2% (inactive),–
C=CCN1C[C@H](C)N([C@H](c2ccc(C(=O)N(CC)CC)cc2)c2cccc(O)c2)C[C@H]1C,–,3980 nM (active)
O=C(O)C1=CCCN(CCOC(c2ccc(C(F)(F)F)cc2)c2ccc(C(F)(F)F)cc2)C1,–,2510 nM (active)
Cc1o[nH]c(=O)c1C[C@@H](N)C(=O)O,-14.3% (inactive),–
NC(=O)CN1C[C@@H](O)CC1=O,17.9% (inactive),–
CC(C)c1ccc2c(c1)c(SC(C)(C)C)c(CC(C)(C)C(=O)O)n2Cc1ccc(Cl)cc1,–,6310 nM (active)
C/C=C(\C)C(=O)O[C@@H]1C(C)=C2[C@H]([C@@H]1OC(=O)CCCCCCC)[C@@](C)(OC(C)=O)C[C@@H](OC(=O)CCC)[C@@]1(O)[C@H]2OC(=O)[C@]1(C)O,–,31600 nM (active)
N[C@@H](CSC1c2ccccc2-c2ccccc21)C(=O)O,-21.1% [at 11.4 µM] (inactive),–
C(=NC12CN3CN(CN(C3)C1)C2)c1cccs1,-20.8% (inactive),–
C/C=C1\C[C@H](C)[C@@](O)(CO)C(=O)OCC2=CCN3CC[C@@H](OC1=O)[C@@H]23,2.59% [at 25.6 µM] (inactive),–
C[C@@]12CC[C@H]3[C@H](CC=C4C[C@@H](O)CC[C@@]43C)[C@@H]1CC[C@@H]2N(CCO)CCO,7.98% [at 11.4 µM] (inactive),–
[N-]=[N+]=NCC(=O)c1c[nH]c(=O)[nH]c1=O,-6.58% [at 11.4 µM] (inactive),–
Cn1c(O)c(C(c2ccccn2)c2c(O)n(C)c(=S)[nH]c2=O)c(=O)[nH]c1=S,-3.3% (inactive),–
COc1ccc(C(=O)O[C@H]2CC[C@@]3(C)[C@H]4CC[C@H]5[C@]3(C[C@]3(O)[C@H]6CN7C[C@H](C)CC[C@H]7[C@](C)(O)[C@]6(O)[C@H](O)C[C@]53O)O[C@]24O)cc1OC,-11.3% [at 11.4 µM] (inactive),–
CCC(=O)Nc1ccc(N2CCN(CC)CC2)c(Cl)c1,-6.79% (inactive),–
C=C1C/C(=C\C)C(=O)O[C@@H]2CCN3CC=C(COC(=O)[C@@]1(C)O)[C@H]23,4.43% [at 25.6 µM] (inactive),–
C[C@@H](Cc1ccc(OCC(=O)O)cc1)NC[C@H](O)c1cccc(Cl)c1,–,inactive and 6.31 µM (active)

Structure (SMILES),"activity, negative = inhibition",AC50
C[C@H]1CC[C@@]2(NC1)O[C@@H]1C[C@@H]3[C@@H]4CC=C5C[C@@H](O)CC[C@]5(C)[C@@H]4CC[C@]3(C)[C@H]1[C@@H]2C,-1.5% [at 11.4 µM] (inactive),–
COc1ccccc1N1CCNCC1,2.31% (inactive),–
CCNC(=S)NC1CC2CCCC(C1)N2Cc1ccco1 (stereo not given),-3.86% (inactive),–
O=[As](O)(O)c1ccc(N=Nc2ccc(O)cc2)cc1,-6.31% [at 11.4 µM] (inactive),–
C#C[C@@]1(O)CC[C@@H]2[C@@H]3CCC4=CC(=O)CC[C@@]4(C)[C@H]3CC[C@]21C,6.31% [at 25.6 µM] (inactive),–
Cc1nccc2c1[nH]c1ccccc12,inactive,–
NC(N)=Nc1ccc2[nH]c3c(c2c1)C[C@]1(O)[C@@H]2Cc4ccc(O)c5c4[C@]1(CCN2CC1CC1)[C@H]3O5,-13.2% (inactive),–
CC[C@H]1C(=O)OC[C@H]1Cc1cncn1C,-29.2% [at 11.4 µM] (inactive),–
CO[C@H]1[C@H](O)[C@H](O[C@@H]2[C@H](Oc3cccc4c(O)c5c(=O)oc6ccc(C)c7c(=O)oc(c34)c5c67)O[C@@H](C)[C@H](O)[C@H]2O)O[C@@H](C)[C@@H]1O,-7.14% [at 11.4 µM] (inactive),–
NC(=O)c1cc(N2CC2)c([N+](=O)[O-])cc1[N+](=O)[O-],19.9% (inactive),–
CC(=O)N1CCC2(CC1)CC(=O)c1cc(OCC(=O)N3CCN(C)CC3)ccc1O2,-11.2% (inactive),–
c1cc(CN2CC3(CCNCC3)C2)ccn1,-21.2% (inactive),–
Cc1ccc(C(=O)C2C(=O)c3ccccc3C2=O)cc1,–,2240 nM (active)
CCS(=O)(=O)Nc1cccc(C(=C2CCCCC2)c2cnc[nH]2)c1,–,631 nM (active)
COc1ccccc1CN1CC[C@@]2(CCCN(C(=O)Oc3ccccc3)C2)C1,-9.71% (inactive),–
O=C(O)CP(=O)(O)c1ccc(Cl)cc1,2.66% (inactive),–
CC[C@]1(OC(=O)CN)C(=O)OCc2c1cc1n(c2=O)Cc2cc3ccccc3nc2-1,6.92% [at 11.4 µM] (inactive),–
Cc1nc2sccc2c(=O)n1-c1ccccc1Cl,-26.4% (inactive),–
N[C@H](CCl)C(=O)O,-11.2% (inactive),–
Ic1ccccc1CN[C@@H]1C2CCN(CC2)[C@H]1C(c1ccccc1)c1ccccc1,-10.7% (inactive),–
NC(N)=NN=Cc1c(Cl)cccc1Cl,2.99% (inactive),–
O=P(O)(O)c1ccccc1 (tested in a mixture with another compound),0.15% [at 11.4 µM] (inactive),–
CN1C(=O)c2ccccc2Sc2ccc(C(=O)N3CCC4(CC3)OCCO4)cc21,–,8910 nM (active)
CC(C)CN1CCC2(CC1)CCN(S(C)(=O)=O)CC2,-12.8% (inactive),–
COC(=O)C1(C)C=C2C(=C(C)C(=O)C2C)CN1 (stereo not given),-24.9% (inactive),–
Cc1cc[c]([Sb]2[O][C@H]([C@H](O)[C@H](O)C(=O)O)[C@@H](CO)[O]2)cc1,14% [at 11.4 µM] (inactive),–
O[C@@H](c1cc(-c2ccccc2)nc2c1ccc1ccccc12)[C@@H]1CCCCN1,-8.99% [at 11.4 µM] (inactive),–
